Experimental data as given in PubChem BioAssay (NCI).
The panel holds about 79,000 compounds, 15% with a hit somewhere; the sample as a whole holds those more often. The source made the active and inactive calls. Rule as the data show it: active = growth inhibition above about 70%; inactive = the rest.

Tests used:
[1] = NCI Yeast Anticancer Drug Screen. Data for the rad50 strain (AID 155);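 also: 0% = growth of vehicle-only cultures of the same strain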; conditions: S. cerevisiae rad50 strain growth inhibition, active compounds read high
Summary of the method: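 DNA repair mutant yeast, compound exposure, growth read-out; inhibition is taken relative to vehicle.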

[2] = NCI Yeast Anticancer Drug Screen. Data for the mec2-1 strain (AID 157); conditions: S. cerevisiae mec2-1 strain, active compounds read high
Summary of the method: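 Vehicle-treated cultures served as reference for growth inhibition of compound-exposed mec2-1 yeast.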

[3] = NCI Yeast Anticancer Drug Screen. Data for the sgs1 mgt1 strain (AID 161);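 also: 0% = growth of cultures given vehicle only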; conditions: S. cerevisiae sgs1 mgt1 strain, active compounds read high
Summary of the method: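 Mutant yeast exposed to compound; growth scored against vehicle-only wells.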

[4] = NCI Yeast Anticancer Drug Screen. Data for the cln2 rad14 strain (AID 165);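 also: 0% = growth equal to vehicle treated cultures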; conditions: S. cerevisiae cln2 rad14 strain, active compounds read high
Summary of the method: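 Each compound was tested on cln2 rad14 yeast. Inhibition of growth was calculated against vehicle-exposed controls.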

[5] = NCI Yeast Anticancer Drug Screen. Data for the bub3 strain (AID 167); conditions: S. cerevisiae bub3 mutant strain, active compounds read high
Summary of the method: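 In this screen, a yeast mutant lacking normal mitotic checkpoint function is challenged with compound. Relative growth versus vehicle gives the inhibition value.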

[6] = NCI Yeast Anticancer Drug Screen. Data for the mlh1 rad18 strain (AID 175); conditions: S. cerevisiae mlh1 rad18 strain growth inhibition, active compounds read high
Summary of the method: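 Vehicle-treated cultures served as the reference for growth inhibition in a yeast strain carrying DNA damage repair alterations exposed to each compound.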

[7] = at 5.0 µM (retest, dose inferred, filed as 0.5)
[8] = at 50.0 µM (retest, dose inferred, filed as 5.0)

Measured: growth inhibition

CCCCOC(=O)C(=O)/C(=C/N1C(=O)/C(=C/C(C)=C/c2ccccc2)SC1=S)C(=O)C=C(C)C
active: [6]; at 50.0 µM 71.1%
inactive: [1]; [7] 0% | [1]; [8] 8% | [1]; at 50.0 µM 39.7% | [2]; [7] -13% | [2]; [8] 10% | [2]; at 50.0 µM 63.4% | [3]; [7] -10% | [3]; [8] 5% | [3]; at 50.0 µM 50.5% | [4]; [7] -25% | [4]; [8] 11% | [4]; at 50.0 µM 46.8% | [5]; [7] -10% | [5]; [8] 26% | [5]; at 50.0 µM 68% | [6]; [7] 1% | [6]; [8] 14%

COc1ccc(/C(=N/NC(N)=O)C(c2ccc(OC)cc2)C2C(=O)Oc3ccccc32)cc1 (configuration not stated)
active: [1]; [8] 88% | [1]; at 50.0 µM 98.2% | [2]; [8] 96% | [2]; at 50.0 µM 99% | [3]; [8] 86% | [3]; at 50.0 µM 98.6% | [4]; [8] 77% | [4]; at 50.0 µM 88.8% | [5]; [8] 83% | [5]; at 50.0 µM 99.2% | [6]; [8] 95% | [6]; at 50.0 µM 98.4%
inactive: [1]; [7] -7% | [2]; [7] -59% | [3]; [7] -4% | [4]; [7] 0% | [5]; [7] 0% | [6]; [7] -2%

Cc1cc(Cl)ccc1NC(=O)CC1SC(=NC(=O)c2ccccc2Cl)NC1=O (configuration not stated)
inactive: [4]; [7] 48%
active: [1]; [7] 98% | [1]; [8] 99% | [1]; at 50.0 µM 91% | [2]; [7] 99% | [2]; [8] 100% | [2]; at 50.0 µM 94.2% | [3]; [7] 96% | [3]; [8] 99% | [3]; at 50.0 µM 90.7% | [4]; [8] 99% | [4]; at 50.0 µM 92.4% | [5]; [7] 98% | [5]; [8] 99% | [5]; at 50.0 µM 91.5% | [6]; [7] 98% | [6]; [8] 99% | [6]; at 50.0 µM 92.2%

CCc1ccc2ccc3ccc(CC)nc3c2n1
active: [1]; [7] 74% | [1]; [8] 96% | [1]; at 50.0 µM 96.9% | [2]; [7] 85% | [2]; [8] 94% | [2]; at 50.0 µM 97.7% | [3]; [7] 86% | [3]; [8] 96% | [3]; at 50.0 µM 97.8% | [4]; [7] 72% | [4]; [8] 91% | [4]; at 50.0 µM 82.7% | [5]; [7] 95% | [5]; [8] 97% | [5]; at 50.0 µM 95.3% | [6]; [7] 85% | [6]; [8] 96% | [6]; at 50.0 µM 97.7%

O=C(O)/C(=C\c1ccc(O)cc1)c1cccc2ccccc12
active: [4]; at 50.0 µM 76.2%
inactive: [1]; [7] 31% | [1]; [8] 18% | [1]; at 50.0 µM 45.3% | [2]; [7] -2% | [2]; [8] 36% | [2]; at 50.0 µM 37.6% | [3]; [7] -2% | [3]; [8] 12% | [3]; at 50.0 µM 5.5% | [4]; [7] 3% | [4]; [8] 27% | [5]; [7] -21% | [5]; [8] 22% | [5]; at 50.0 µM 61.5% | [6]; [7] -4% | [6]; [8] 49% | [6]; at 50.0 µM 48%

Cc1cc2ccc(N)nc2[nH]c1=O
active: [4]; at 50.0 µM 85.4%
inactive: [1]; [7] -7% | [1]; [8] -4% | [1]; at 50.0 µM 25.6% | [2]; [7] -2% | [2]; [8] -3% | [2]; at 50.0 µM 27.2% | [3]; [7] -4% | [3]; [8] 0% | [3]; at 50.0 µM 10.3% | [4]; [7] -3% | [4]; [8] -1% | [5]; [7] 1% | [5]; [8] 5% | [5]; at 50.0 µM 12.7% | [6]; [7] -2% | [6]; [8] 1% | [6]; at 50.0 µM 24.8%

CC1(C)NC(=O)C(C)(C)NC1=O
inactive: [1]; [7] 4% | [1]; [8] -2% | [1]; at 50.0 µM -12.9% | [2]; [7] 1% | [2]; [8] 2% | [2]; at 50.0 µM 5.8% | [3]; [7] 0% | [3]; [8] -1% | [3]; at 50.0 µM -7.4% | [4]; [7] 2% | [4]; [8] 3% | [4]; at 50.0 µM -19.9% | [5]; [7] 4% | [5]; [8] -2% | [5]; at 50.0 µM 48% | [6]; [7] 3% | [6]; [8] 3% | [6]; at 50.0 µM -14.8%

C=C1CC[C@H]2C(C)=CC[C@@H]3[C@H](OC(=O)[C@H]3CN3CCN(c4ccc(C)c([N+](=O)[O-])c4)CC3)[C@@H]12
inactive: [1]; [7] 29% | [1]; [8] 65% | [1]; at 50.0 µM 69% | [2]; [7] 30% | [2]; [8] 40% | [2]; at 50.0 µM 66.2% | [3]; [7] 52% | [4]; [7] 48% | [4]; [8] 60% | [4]; at 50.0 µM 63% | [5]; [7] 52% | [5]; at 50.0 µM 69.8% | [6]; [7] 42% | [6]; at 50.0 µM 47.8%
active: [3]; [8] 76% | [3]; at 50.0 µM 79.6% | [5]; [8] 71% | [6]; [8] 72%

CCCCCCCCCCCCCC(=O)OCCCC1CCCO1 (configuration not stated)
inactive: [1]; [7] -2% | [1]; [8] -2% | [1]; at 50.0 µM 8.55% | [2]; [7] -2% | [2]; [8] 2% | [2]; at 50.0 µM -13.8% | [3]; [7] -1% | [3]; [8] 4% | [3]; at 50.0 µM 13.2% | [4]; [7] 7% | [4]; [8] 7% | [4]; at 50.0 µM 53.6% | [5]; [7] -2% | [5]; [8] -3% | [5]; at 50.0 µM 11.3% | [6]; [7] 11% | [6]; [8] 0% | [6]; at 50.0 µM -38.2%
